Results taken from PubChem BioAssay AID1259312 (Keith Lab, Institute of Cancer Science, University of …, 2017).
The campaign covered roughly 4,500 compounds. About 200 (4.4%) were called active.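 Rule for the calls: active = cell survival measured by absorbance rises more than 2.5-fold over infected cells without compound; inactive = the rest.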 This excerpt belongs to a sample that is enriched for actives.

Test: survival after telomere uncapping, modulators, primary screen, cell-based (AID 1259312);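 note: virus expresses mutant telomerase RNA that uncaps telomeres and kills cells; compound added 2 days after infection so exposure lasts 3 days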
Conditions: HCT116 + Ad-hTR-mut, MTT, 5 d; at 10 µM, hits give high values

| SMILES | fold change |
| --- | --- |
| CC1=C(C2=C(C)C(C(C)C)C3=C(C(=O)C(O)C3O)C2O)C(O)C2=C(C(O)C(O)C2=O)C1C(C)C (stereo not given) | -1.99 (inactive) |
| CC(=O)N1c2ccccc2C2(C)C(C1(C)C)C2(Cl)Cl (stereo not given) | 4.16 (active) |
| C1CCN(c2nc3nonc3nc2N2CCCC2)C1 | -1.59 (inactive) |
| O=S(=O)(Nc1cccc2ccccc12)N1CCCCC1 | -1.29 (inactive) |
| c1cnc(SCc2ccc3nsnc3c2)nc1 | 1.11 (inactive) |
| O=C(NCCC1=CCCCC1)C(=O)NCc1ccco1 | -1.07 (inactive) |
| Cn1c(-c2ccc(Cl)cc2Cl)n[nH]c1=S | 2.57 (active) |
| S=c1[nH]nc(-c2ccccc2)n1C1CCCCC1 | 1.07 (inactive) |
| NNC(=O)c1ccc(COc2ccc3c(c2)CCC3)o1 | -1.37 (inactive) |
| CCc1sc(C(C2C(=O)CC(C)(C)CC2=O)C2C(=O)CC(C)(C)CC2=O)cc1Br | -6.02 (inactive) |
| CN(C)CCCN1C(=O)C(O)=C(C(=O)c2ccco2)C1c1cccs1 (stereo not given) | 1.06 (inactive) |
| c1ccc(-c2csc(N3CCN(C(c4ccccc4)c4ccccc4)CC3)n2)cc1 | 1.15 (inactive) |
| O=C1C=CC(=O)N1c1ccc(Cl)c(Cl)c1 | -1.48 (inactive) |
| N#CC1=C(N)C(C#N)(C#N)C(c2ccc(Cl)cc2Cl)C2CCCC=C12 (stereo not given) | -4.43 (inactive) |
| Nc1nc(-c2ccc(Cl)c(Cl)c2)cs1 | 1.69 (inactive) |
| C=CCN(CC=C)C(=O)Cc1cccs1 | -1.46 (inactive) |
| CCCCCCCCCCCCCCCC(=O)O | 1.25 (inactive) |
| CCCCNC(=O)OCCSC(=S)NCCC | 2.45 (inactive) |
| N=C(N)SCc1ccc(Cl)cc1Cl | -1.36 (inactive) |
| CCOC(=O)c1c(NC(=O)C23CC4CC(CC(C4)C2)C3)sc2c1CCN(C(=O)OCC)C2 | -1.15 (inactive) |
| O=c1oc(-c2cccc(F)c2)nc2ccc(Br)cc12 | -1.47 (inactive) |
| O=C1/C(=C/c2c(N3CCOCC3)nc3ccccn3c2=O)SC(=S)N1CC1CCCO1 (stereo not given) | -1.1 (inactive) |
| O=C(O)CNC(=O)c1cccs1 | 1.14 (inactive) |
| Cn1cccc1/C=C(/C#N)C(N)=O | 1.32 (inactive) |
| Cc1sc2ccccc2[n+]1CCCS(=O)(=O)[O-] | 2.97 (active) |

| SMILES | fold change |
| --- | --- |
| CN=C1S/C(=C/c2cn(Cc3ccc(F)cc3)c3ccccc23)C(=O)N1C | -1.32 (inactive) |
| CCOC(=O)C1CCN(C(C)=O)CC1 | 3.8 (active) |
| Nc1c(Cl)cc(-c2nc3ccccc3o2)cc1Cl | 1.24 (inactive) |
| O=C(CCl)N1CCc2ccccc21 | 3.82 (active) |
| CC(C)(C)c1ccc(-c2nn(CN3CCC(c4ccccc4)C3)c(=S)n2-c2ccccc2)cc1 (stereo not given) | -1.84 (inactive) |
| Clc1ccc(CSc2nnc(-c3ccccc3Cl)o2)c(Cl)c1 | 3.91 (active) |
| O=[N+]([O-])c1ccccc1NC1CCCCC1 | 1.67 (inactive) |
| Clc1nc2nonc2nc1Nc1ccc(Br)cc1 | -1.13 (inactive) |
| COc1ccc(NC(=O)Nc2cccc(Cl)c2)cc1 | 1.1 (inactive) |
| O=[N+]([O-])c1ccc(-n2nnc3ccccc32)c([N+](=O)[O-])c1 | -1.31 (inactive) |
| Cn1c(-c2ccccc2)c(NC(=O)c2ccccc2Cl)c(=O)n1C | -1.22 (inactive) |
| N#C/C(=C\c1ccccc1/C=C(\C#N)c1ccc2c(c1)OCO2)c1ccc2c(c1)OCO2 | 1.78 (inactive) |
| COc1ccc(-c2nnc(N)o2)cc1 | 1.14 (inactive) |
| O=C1CCCN1c1ccc([N+](=O)[O-])cc1 | 4.37 (active) |
| COc1ccc(Oc2coc3cc(O)ccc3c2=O)cc1 | -2.75 (inactive) |
| O=S(=O)(NCc1cccnc1)c1cccs1 | -1.29 (inactive) |
| CCn1c(=O)n(CC)c2cc(S(=O)(=O)NC3CCCCC3)ccc21 | 1.22 (inactive) |
| CCCCC(CC)C(=O)NC(C)(C)C (stereo not given) | 1.34 (inactive) |
| N#CC1=C(N)n2c(s/c(=C/c3ccc(Cl)cc3Cl)c2=O)=C(C#N)C1c1ccc(Cl)cc1Cl (stereo not given) | 1.33 (inactive) |
| N#Cc1c(C(F)(F)F)cc(-c2cccs2)[nH]c1=S | 4.58 (active) |
| CCOC(=O)C1CCN(C(=O)CC(C)C)CC1 | -1.61 (inactive) |
| Clc1ccc(CSc2nnc(-c3cccc(Br)c3)o2)c(Cl)c1 | 2.77 (active) |
| CN1CCC2(CC1)C(C#N)=C(N)Oc1n[nH]c(-c3ccccc3)c12 | 3.65 (active) |
| Cn1c(COc2ccc(C3CCCCC3)cc2)n[nH]c1=S | 2.92 (active) |
| C=CCn1c(-c2ccc(OC)cc2)n[nH]c1=S | -2.14 (inactive) |
